High-throughput results: PubChem, National Center for Advancing Translational Sciences (NCATS)
Shown is part of a subset that was picked to be rich in hits.
Rango dissoc inh = inhibitors of RanGTP-induced Rango-importin beta complex dissociation; O95149+P62826; Biochemical FRET Rango-importin beta, RanGTP-induced dissociation; Potency, µM (top dose mostly 46.1 µM), inactives show at the highest dose activity change, negative = inhibition; 0.071% of 340,000 active; AID 540253; also: potency is read from the fitted curve at half-maximal effect; % of control where 0% means no effect; nearly all actives have a fitted effect of over 45% in size
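Quantitative HTS using a FRET biosensor: 0.1 uM Rango, 0.25 uM importin beta, 0.6 uM Ran, 2 mM GTP, 0.2 uM RCC1 final, PBS with DTT, Tween-20 and BSA. Post-read taken 45 min after Ran addition.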
ClpP mod = qHTS Assay for Activators of ClpP. ATP-dependent Clp protease proteolytic subunit (Bacillus subtilis (strain 168)), P80244. purified B. subtilis ClpP, FRET peptide cleavage, 20 min. Potency, µM (highest dose often 57.5 µM), for inactives: at the highest dose activity change, negative = active. 1.9% of 340,000 active; active = well fitted falling curve with a large enough effect; inconclusive = small, poorly fitted or top-dose-only effect; inactive = no such curve, though single readings can be large or run the other way; also: potency is read from the fitted curve at half-maximal effect; the source files actives as falling curves though it sought activators and does not explain the sign; nearly all actives have a fitted effect of over 65% in size
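Buffer: 100 mM Tris/HCl pH8, 100 mM KCl, 0.05% low protease BSA, 2.5% glycerol, 0.01% Tween-20. ClpP 10 microg/mL final; 20 min RT; delta FRET normalized to ADEP and DMSO controls.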
CBFb RUNX1 block = inhibitors of human CBF-beta and RUNX1 interaction; Q01196+Q13951; AlphaScreen CBFb-His/RUNX1-biotin binding, biochemical; Potency, µM (series often up to 59.8 µM), for inactives: top-dose activity, negative = inhibition, hits mostly inhibitors; 230,000 tested, under 10 active; AID 1477; active = well fitted curve in the direction sought with a large enough effect; inconclusive = small, poorly fitted or top-dose-only effect, or effect the other way, or another doubt; inactive = no such curve, though single readings can be large or run the other way; also: % of control where 0% means no effect
Target sequence (Q01196 whole entry, looked up): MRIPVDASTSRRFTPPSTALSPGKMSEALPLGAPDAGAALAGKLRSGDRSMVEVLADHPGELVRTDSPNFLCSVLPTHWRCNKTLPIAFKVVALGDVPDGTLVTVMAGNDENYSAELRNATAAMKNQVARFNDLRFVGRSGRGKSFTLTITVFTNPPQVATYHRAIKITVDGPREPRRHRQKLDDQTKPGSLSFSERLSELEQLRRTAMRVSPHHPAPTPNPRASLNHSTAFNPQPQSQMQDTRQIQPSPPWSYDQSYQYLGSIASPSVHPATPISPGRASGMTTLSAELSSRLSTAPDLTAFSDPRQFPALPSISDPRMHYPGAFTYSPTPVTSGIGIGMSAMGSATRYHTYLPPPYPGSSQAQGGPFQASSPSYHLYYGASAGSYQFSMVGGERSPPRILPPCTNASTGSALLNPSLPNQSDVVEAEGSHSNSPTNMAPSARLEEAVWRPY
Target sequence (Q13951 whole entry, looked up): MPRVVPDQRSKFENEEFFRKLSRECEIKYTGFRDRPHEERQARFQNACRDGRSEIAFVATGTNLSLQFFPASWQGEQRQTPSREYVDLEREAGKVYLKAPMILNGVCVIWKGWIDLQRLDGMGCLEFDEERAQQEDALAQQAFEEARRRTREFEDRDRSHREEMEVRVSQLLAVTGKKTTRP
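Proteins preincubated together for 20 min at RT before compound addition; 15 min later, nickel and streptavidin beads were added and left 90 min prior to AlphaScreen measurement.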
Rango complex inh = Rango-importin beta binding inhibition; AID 540263; 0.031% of 340,000 active; Q14974; Rango CFP/YFP FRET sensor + importin beta, 45 min; Potency, µM (top dose mostly 92.2 µM), for the others: at the top dose inhibition of complex formation;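 also: potency is read from the fitted curve at half-maximal effect; 0% = DMSO wells and 100% = buffer wells lacking importin beta; nearly all actives have a fitted effect of over 15% in size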
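FRET biosensor Rango (snurportin 1 IBB between N-terminal EYFP and C-terminal Cerulean), 50 nM in PBS/1 mM DTT/0.02% Tween-20/0.1% BSA, preincubated 5 min RT with compound; 0.125 microM importin beta added, 45 min RT, CFP/YFP FRET ratio read.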
MBNL1-CUG inh = inhibitors of human MBNL1 binding to CUG repeat RNA; Q9NR56; TR-FRET MBNL1-His/biotin-(CUG)12 binding, 665/545 ratio; Potency, µM (highest dose often 57.5 µM), for the others: at the top dose activity change, negative = inhibition, usual class: inhibitors; 0.036% of 280,000 active; AID 2675; active = well fitted inhibition curve with a large enough effect in the signal ratio, with a control signal flat, not every such curve was filed as active; inconclusive = small, poorly fitted or top-dose-only effect, or effect the other way, or a change in a side signal; inactive = no such curve, though single readings can be large or run the other way; the % refers to the signal ratio; also: potency is read from the fitted curve at half-maximal effect; % is scaled to controls: 0 for no effect and ±100 for the full control effect
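Ratiometric TR-FRET (665 over 545 nm, excitation 340 nm) tracks disruption of MBNL1-His/biotin-(CUG)12 complex after 60 min at room temperature, with compounds at 92 nM to 58 uM final.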
* marks the source's active call; other numbers are inactive results; [ ] = another dose, or the depositor's remark. Unless noted, calls follow the shape of the full dose curve.

Results for CCOC(=O)c1sc2nc(CC(=O)OC)nc(NCc3ccco3)c2c1C ?
Rango dissoc inh: inconclusive; ClpP mod: 28µM*; CBFb RUNX1 block: -14%; Rango complex inh: inconclusive; MBNL1-CUG inh: 17%

How did COC(=O)c1sc2cnccc2c1N do in these assays?
Rango dissoc inh: inconclusive; ClpP mod: 14µM*; CBFb RUNX1 block: 1%; Rango complex inh: inconclusive; MBNL1-CUG inh: inconclusive

What do the screens show for `CN(C)C(=O)COc1ccc2ccc(=O)oc2c1`?
Rango dissoc inh: -10%; ClpP mod: 32µM*; CBFb RUNX1 block: 5%; Rango complex inh: -3%; MBNL1-CUG inh: 8%

What do the screens show for `CNc1oc(-c2ccc(Cl)cc2)nc1P(=O)(c1ccccc1)c1ccccc1`?
Rango dissoc inh: 0%; ClpP mod: 28µM*; CBFb RUNX1 block: 2%; Rango complex inh: -1%; MBNL1-CUG inh: 2%

How did CCOC(=O)C1CCCN(S(=O)(=O)c2ccc(C)cc2)C1 (stereo unspecified) do in these assays?
Rango dissoc inh: 8%; ClpP mod: -2%; CBFb RUNX1 block: -2%; Rango complex inh: 0%; MBNL1-CUG inh: 4%

Results for Brc1ccc(-c2ccc(/C=N/Nc3nc(N4CCOCC4)nc(N4CCOCC4)n3)o2)cc1 ?
Rango dissoc inh: 4%; CBFb RUNX1 block: -10%; Rango complex inh: -3%

How did Oc1ccc(Nc2nc3ccccc3nc2Nc2ccc(O)cc2)cc1 do in these assays?
Rango dissoc inh: inconclusive; ClpP mod: 32µM*; CBFb RUNX1 block: -28%; Rango complex inh: inconclusive; MBNL1-CUG inh: 9%

Results for CC1(C)CC2CC(C)(CN2C(=O)COC(=O)c2ccc(Cl)cc2N)C1 (stereo unspecified) ?
Rango dissoc inh: -17%; ClpP mod: 28µM*; CBFb RUNX1 block: 1%; Rango complex inh: 2%; MBNL1-CUG inh: 10%

What do the screens show for `CC1=CC(c2ccccc2)n2nc(N3C(=O)C4CC=CCC4C3=O)nc2N1` (stereo unspecified)?
Rango dissoc inh: 1%; ClpP mod: 2.2µM*; CBFb RUNX1 block: 1%; Rango complex inh: inconclusive; MBNL1-CUG inh: 12%

How did COc1ccc(-n2c(=O)c3c(C)c(C)sc3n(CC(=O)NCc3ccc(C)cc3)c2=O)c(OC)c1 do in these assays?
ClpP mod: -4%

How did COC(=O)N1C2=C(c3ccccc3[C@@H]1CC(=O)Nc1ccc(Br)cc1)[C@@H]1C(=O)N(c3ccccc3)C(=O)[C@@H]1[C@H](C)C2 do in these assays?
CBFb RUNX1 block: -1%[13.1 µM]

How did CCc1cn([C@H]2C[C@H](O)[C@@H](CO)O2)c(=O)[nH]c1=O do in these assays?
Rango dissoc inh: -18%; ClpP mod: 1%; CBFb RUNX1 block: 6%; Rango complex inh: -3%; MBNL1-CUG inh: 3%

What do the screens show for `CN(C)C(=O)CSc1nnc(-c2cc(-c3cccs3)nc3ccccc23)o1`?
Rango dissoc inh: -19%; ClpP mod: 25µM*; CBFb RUNX1 block: -13%; Rango complex inh: -5%; MBNL1-CUG inh: 14%

What do the screens show for `Cc1cc(C)n(-c2nc(NCCCO)c3c4c(sc3n2)CCCC4)n1`?
Rango dissoc inh: -19%; ClpP mod: 18µM*; CBFb RUNX1 block: -20%; Rango complex inh: 5%; MBNL1-CUG inh: 0%

Results for Nc1nc2ccc(Cl)cc2cc1C(=O)NCCCN1CCOCC1 ?
ClpP mod: 4%

How did CCOc1ccc(CCNC(=O)C2CCN(C(=O)c3cc4sccc4n3CC)CC2)cc1OCC do in these assays?
ClpP mod: 1%

What do the screens show for `N/C(=N\OC(=O)c1ccc(=O)n(Cc2ccccc2)c1)c1ccccn1`?
Rango dissoc inh: -21%; ClpP mod: 28µM*; CBFb RUNX1 block: -4%; Rango complex inh: inconclusive; MBNL1-CUG inh: -4%

How did Cc1ccccc1S(=O)Cc1ccc(C(=O)N2CCN(c3cccc(C)c3C)CC2)o1 (stereo unspecified) do in these assays?
ClpP mod: -1%

How did O=C(Cc1ccccc1)Nc1cccc(-c2nc3cccnc3s2)c1 do in these assays?
ClpP mod: 35µM*

How did COc1ccc(-n2c(SCC(=O)NCc3ccc(C)cc3)nc3n[nH]c(C)c3c2=N)cc1 do in these assays?
ClpP mod: 65%

Results for O=C1CC(c2ccco2)Cc2[nH]c(=O)c(C(=O)Nc3ccccc3)cc21 (stereo unspecified) ?
ClpP mod: -1%

How did COC(=O)Cc1ccccc1NS(=O)(=O)c1ccc(C)cc1 do in these assays?
ClpP mod: -1%

What do the screens show for `Cc1ccc2nc(COC(=O)c3ccc(Cl)nc3)cc(=O)n2c1`?
Rango dissoc inh: -5%; ClpP mod: 1%; Rango complex inh: -1%

How did O=C(C(Cc1ccccc1)N1C(=O)C2C3C=CC(C3)C2C1=O)N1CCCCCC1 (stereo unspecified) do in these assays?
Rango dissoc inh: -1%; ClpP mod: 1%; CBFb RUNX1 block: 4%; Rango complex inh: -1%; MBNL1-CUG inh: -9%

What do the screens show for `Cc1cc(NCCN2CCOCC2)n2c(nc3ccccc32)c1C#N`?
Rango dissoc inh: -1%; ClpP mod: 3.5µM*; CBFb RUNX1 block: 5%; Rango complex inh: -7%; MBNL1-CUG inh: 0%

How did COc1cc(-c2nnc(-c3ccc(N4CCOCC4)cc3)o2)cc(OC)c1OC do in these assays?
Rango dissoc inh: -11%; ClpP mod: 25µM*; CBFb RUNX1 block: 0%; Rango complex inh: 5%; MBNL1-CUG inh: 2%

Results for C=CCn1cc(-c2ccc(Cl)cc2)cc(C#N)c1=O ?
Rango dissoc inh: -7%; ClpP mod: 32µM*; CBFb RUNX1 block: 5%; Rango complex inh: 1%; MBNL1-CUG inh: 11%

Results for Cc1ccc(S(=O)(=O)c2nnn3c2nc(N2CCCCC2)c2sccc23)cc1 ?
ClpP mod: -6%

Results for CCNc1ccc(C(=O)O)cc1N ?
Rango dissoc inh: inconclusive; ClpP mod: 25µM*; CBFb RUNX1 block: 21%; Rango complex inh: -5%; MBNL1-CUG inh: 12%

Results for CC1CCCN(S(=O)(=O)c2ccc3c(c2)CCN3C(=O)CCC(=O)O)C1 (stereo unspecified) ?
ClpP mod: -1%

Results for COc1ccc(Nc2c(-c3ccc(C)o3)nc3cc(C)ccn23)cc1 ?
ClpP mod: 4%

What do the screens show for `Cc1ccccc1CS(=O)(=O)CCC(=O)N1CCN(c2ccc(N3CCOCC3)nn2)CC1`?
Rango dissoc inh: -14%; ClpP mod: 22µM*; CBFb RUNX1 block: 4%; Rango complex inh: 0%; MBNL1-CUG inh: 21%

What do the screens show for `O=C(Nc1cccc(-c2nc3cc(Cl)ccc3o2)c1)c1ccc(F)cc1`?
ClpP mod: -18%
